ChEMBL document CHEMBL1157539, “Thousands of chemical starting points for antimalarial lead identification” (Nature, 2010)

These compounds were tested on Plasmodium falciparum (assay: GSK_TCMDC: Inhibition of Plasmodium falciparum 3D7 in whole red blood cells, using parasite LDH activity as an index of growth. Test compounds present at 2uM).
Type: functional

SMILES | Inhibition
O=C(CCN(Cc1ccco1)c1nc(-c2ccc(F)cc2)nc2ccccc12)NC1CC1 | 94%
O=C(Nc1cccc(C(F)(F)F)c1)c1cccc(S(=O)(=O)NC2CCCN(CC3CCCCC3)C2)c1.O=C(O)C(F)(F)F (configuration not stated) | 97%
N#Cc1cccc(C(=O)Nc2ccc(-c3ccc(CN4CCCC4)cc3)cc2)c1.O=C(O)C(F)(F)F | 92%

The compounds below were run on Plasmodium falciparum (assay: GSK_TCMDC: Inhibition of Plasmodium falciparum Dd2 in whole red blood cells, using parasite LDH activity as an index of growth. Test compounds present at 2uM).
Type: functional

SMILES | Inhibition
Cc1cc(N2CCCC2)nc(Nc2ccc(NC(=O)c3ccc4c(c3)OCO4)cc2)n1 | 67%
Cc1cc(NC(=O)c2cccs2)ccc1OC1CCN(Cc2ccc(F)cc2)CC1.O=C(O)C(F)(F)F | 92%
CC(=O)c1cccc(S(=O)(=O)NCCCNc2nc3cc(C)cc(C)c3cc2C#N)c1 | 75%
COc1ccc(S(=O)(=O)Nc2cc(C)cc(Br)c2OC)cc1N1CCN(C(=O)C(Cl)(Cl)Cl)CC1.Cl | 66%
COc1nc(NCC(C)C)nc(Oc2ccc(=O)n(Cc3ccccc3)n2)n1 | 93%
Cc1cc(N[C@@H](Cc2ccccc2)C(=O)Nc2ccccc2)nc(NCC2CCCCC2)n1.O=C(O)C(F)(F)F | 55%
COc1ccc(NC(=O)/C=C/c2ccc(Cl)c(C(F)(F)F)c2)cc1OCCN(C(C)C)C(C)C.O=C(O)C(F)(F)F | 28%
CCCCCCCN1CC[C@@H](CCCc2ccnc3ccc(OCCCCN/C(N)=N/O)cc23)[C@@H](CC)C1.O=C(O)C(=O)O | 39%
Cc1csc(-c2ncc(OC[C@@H](N)Cc3ccccc3)cc2-c2ccc3[nH]nc(C)c3c2)c1.O=C(O)C(F)(F)F | 35%
